From article PMC5540273 (PLoS ONE, 2017)

Columns and labels:
Conditions in all cases: concentration: 1 μM, replicates: in singlicate; n = 1
[1] = test system: LCK
[2] = test system: LIMK1
[3] = test system: LIMK2
[4] = test system: T1, LKB1
T1 construct: gene STK11

[5] = test system: T2, LOK
T2 construct: gene STK10

[6] = test system: LRRK2
[7] = test system: LTK
[8] = test system: LYN
[9] = test system: T3, LZK
T3 construct: gene MAP3K13

[10] = test system: MAK
[11] = test system: MAP3K15
[12] = test system: MAP3K1
[13] = test system: MAP3K2
[14] = test system: MAP3K3
[15] = test system: MAP3K4
[16] = test system: MAP4K2
[17] = test system: MAP4K3
[18] = test system: MAP4K4
[19] = test system: MAP4K5
[20] = test system: MAPKAPK2
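Note: KINOMEscan kinase panel screen.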

| SMILES | %Inh [1] [%] | %Inh [2] [%] | %Inh [3] [%] | %Inh [4] [%] | %Inh [5] [%] | %Inh [6] [%] | %Inh [7] [%] | %Inh [8] [%] | %Inh [9] [%] | %Inh [10] [%] | %Inh [11] [%] | %Inh [12] [%] | %Inh [13] [%] | %Inh [14] [%] | %Inh [15] [%] | %Inh [16] [%] | %Inh [17] [%] | %Inh [18] [%] | %Inh [19] [%] | %Inh [20] [%] |
| --- | --- | --- | --- | --- | --- | --- | --- | --- | --- | --- | --- | --- | --- | --- | --- | --- | --- | --- | --- | --- |
| N#CC1(c2cccc(C(=O)Nc3cccc(Oc4ccc5nc(NC(=O)C6CC6)sc5n4)c3)c2)CC1 | 99.3 | 6 | 0 | 0 | 95.9 | 0 | 0 | 91.4 | 0 | 3 | 0 | 0 | 22 | 0 | 19 | 0 | 58 | 68 | 50 | 0 |
| O=C(Nc1n[nH]c2nc(-c3cccc(O)c3)ccc12)C1CC1 [SB-711805] | 25 | 0 | 0 | 14 | 15 | 0 | 12 | 5 | 0 | 0 | 15 | 17 | 14 | 50 | 0 | 9 | 0 | 13 | 0 | 0 |
| CN(c1ccc(F)c(NC(=O)c2cccc(OC(C)(C)C#N)c2Cl)c1)c1ccc2nc(NC(=O)C3CC3)sc2n1 | 97.9 | 0 | 0 | 11 | 95.4 | 9 | 0 | 93.1 | 46 | 0 | 0 | 0 | 0 | 15 | 0 | 0 | 0 | 75 | 0 | 0 |
| CCn1cnc2c(NCc3ccccc3)ncnc21 [SKF-96418] | 0 | 0 | 0 | 25 | 5 | 0 | 0 | 0 | 34 | 0 | 22 | 16 | 14 | 0 | 2 | 0 | 0 | 0 | 0 | 0 |
| Cc1ccccc1CC(=O)N1CCc2cc(-c3cn(C)c4ncnc(N)c34)ccc21 [GSK2603346] | 30 | 0 | 0 | 0 | 89 | 21 | 23 | 0 | 0 | 1 | 20 | 19 | 88 | 62 | 90 | 29 | 97.8 | 0 | 88 | 7 |
| Cc1ccc(NC(=O)c2ccnc(N3CCCCC3)c2)cc1-c1ccc(C(=O)NCC2CC2)cc1 [GW775610] | 29 | 0 | 0 | 34 | 79 | 0 | 15 | 0 | 0 | 13 | 0 | 0 | 0 | 0 | 0 | 0 | 11 | 0 | 26 | 12 |
| COC(=O)Nc1nc2ccc(Oc3ccc(CC(=O)Nc4cc(C(F)(F)F)ccc4F)cc3)cc2[nH]1 [GW680903] | 22 | 1 | 7 | 0 | 78 | 33 | 0 | 7 | 28 | 37 | 0 | 0 | 0 | 0 | 8 | 0 | 0 | 0 | 0 | 20 |
| Cn1cc(-c2ccc3c(c2)CCN3C(=O)Cc2cc(F)cc(C(F)(F)F)c2)c2c(N)ncnc21 [GSK2635225] | 62 | 0 | 0 | 16 | 84 | 0 | 18 | 26 | 3 | 26 | 0 | 3 | 33 | 12 | 41 | 0 | 25 | 0 | 31 | 10 |
| CS(=O)(=O)c1cccc(CNc2nc(Nc3ccc4c(c3)CCC(=O)N4)ncc2C(F)(F)F)c1 | 0 | 0 | 0 | 34 | 0 | 16 | 0 | 16 | 0 | 0 | 0 | 0 | 62 | 46 | 81 | 0 | 0 | 41 | 0 | 0 |
| Cc1cc(-c2c(-c3ccc(F)cc3)ncn2CCCN2CCOCC2)nc(N)n1 [SB-222517] | 12 | 0 | 0 | 45 | 18 | 0 | 4 | 17 | 0 | 35 | 0 | 24 | 30 | 0 | 15 | 0 | 5 | 0 | 0 | 0 |
| Cl.Cl.NC(CNC(=O)c1cc(Br)c(-c2ccnc3[nH]ccc23)s1)c1ccccc1 (stereo not shown) [GSK1322949] | 3 | 0 | 0 | 69 | 0 | 31 | 0 | 0 | 7 | 19 | 16 | 14 | 27 | 15 | 3 | 56 | 20 | 53 | 4 | 0 |
| Cc1ccc(-c2ccc3occ(-c4ccc(S(C)=O)cc4)c3c2)nn1 (stereo not shown) | 0 | 0 | 0 | 0 | 0 | 0 | 0 | 1 | 1 | 0 | 0 | 0 | 0 | 0 | 0 | 0 | 0 | 0 | 0 | 0 |
| Cc1cccc(Nc2nc(NCCN)ncc2C(N)=O)c1 [GSK1292139] | 15 | 0 | 0 | 24 | 0 | 0 | 26 | 3 | 0 | 15 | 0 | 4 | 62 | 31 | 22 | 98.4 | 32 | 83 | 26 | 2 |
| CSc1ccc(NC2=C(c3ccc(Cl)cc3)C(=O)NC2=O)cc1 [SB-317658] | 0 | 11 | 1 | 54 | 29 | 43 | 27 | 26 | 0 | 37 | 0 | 0 | 1 | 29 | 37 | 12 | 1 | 16 | 17 | 1 |
| COc1cc(Nc2ccnc3cc(-c4ccncc4)ccc23)cc(OC)c1OC.Cl [GW494610] | 98.6 | 0 | 0 | 0 | 96.9 | 27 | 24 | 67 | 31 | 20 | 7 | 8 | 25 | 30 | 0 | 13 | 0 | 83 | 55 | 13 |
| O=C(O)C(F)(F)F.O=c1[nH]ccc2nc(N[C@@H]3CCNC3)nc(Nc3ccc4c(c3)S(=O)(=O)CC4)c12 [GSK2181306] | 40 | 0 | 0 | 2 | 97.2 | 94.5 | 29 | 7 | 6 | 93.5 | 49 | 28 | 85 | 76 | 34 | 100 | 96 | 92.6 | 95.6 | 33 |
| Cc1nn2c(=O)cc(N3CCO[C@H](C)C3)nc2n1Cc1cccc(Cl)c1Cl [GSK2373693] | 13 | 0 | 0 | 0 | 0 | 18 | 27 | 0 | 0 | 15 | 22 | 66 | 7 | 0 | 4 | 0 | 4 | 17 | 10 | 12 |
